Data: PubChem BioAssay (NCI)
Compounds without any hit were thinned out: in the full panel of roughly 83,000, 20% have a hit.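 The endpoint reported here, percent growth, reads 100 for growth as untreated, 0 for no net growth and -100 for all cells dead.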 A number with no mark means an inactive call. Calls of active or inactive are those of the source. Rule for the calls: active = growth percent below 10; inactive = the rest.

Tests used:
Assay in all cases: NCI-60 one-dose screen, 48 h (100 = growth as untreated, 0 = no growth, -100 = all killed)
Conditions in all cases: 10 µM unless noted
DU-145 prostate = test system: DU-145 prostate
K-562 leukemia = test system: K-562 leukemia
MALME-3M melanoma = test system: MALME-3M melanoma
MDA-MB-231 breast = test system: MDA-MB-231 breast
RXF 393 renal = test system: RXF 393 renal
SF-268 CNS = test system: SF-268 CNS
SF-295 CNS = test system: SF-295 CNS
SF-539 CNS = test system: SF-539 CNS
UACC-257 melanoma = test system: UACC-257 melanoma
M14 melanoma = test system: M14 melanoma
HCT-15 colon = test system: HCT-15 colon
HT29 colon = test system: HT29 colon
SNB-75 CNS = test system: SNB-75 CNS
SNB-19 CNS = test system: SNB-19 CNS
U251 CNS = test system: U251 CNS
PC-3 prostate = test system: PC-3 prostate
SK-MEL-5 melanoma = test system: SK-MEL-5 melanoma
UACC-62 melanoma = test system: UACC-62 melanoma
LOX IMVI melanoma = test system: LOX IMVI melanoma
SK-MEL-28 melanoma = test system: SK-MEL-28 melanoma

Row | SMILES | growth (DU-145 prostate) | growth (K-562 leukemia) | growth (MALME-3M melanoma) | growth (MDA-MB-231 breast) | growth (RXF 393 renal) | growth (SF-268 CNS) | growth (SF-295 CNS) | growth (SF-539 CNS) | growth (UACC-257 melanoma) | growth (M14 melanoma) | growth (HCT-15 colon) | growth (HT29 colon) | growth (SNB-75 CNS) | growth (SNB-19 CNS) | growth (U251 CNS) | growth (PC-3 prostate) | growth (SK-MEL-5 melanoma) | growth (UACC-62 melanoma) | growth (LOX IMVI melanoma) | growth (SK-MEL-28 melanoma)
1 | Brc1cccc(-c2cc(-c3ccc4c(c3)OC=CO4)[nH]n2)c1 | 54.8% | 13.6% | 25.6% | 53.2% | 60.2% | 64.6% | 38% | 49.3% | 67.5% | 15.7% | 21.1% | 14% | 27.5% | 48.6% | 29% | 54.1% | 22.8% | 52.2% | 45.6% | 50%
2 | N#C/C(=N\Nc1ccc(F)cc1)C(=O)Nc1cc(-c2ccccc2)nn1-c1ccccc1 | 22.9% | 12.8% | -17% (active) | -6.26% (active) | -2.63% (active) | 14.5% | 2.07% (active) | 8.69% (active) | -13.5% (active) | 18.3% | 8.61% (active) | 8.84% (active) | -5.46% (active) | 5.24% (active) | 8.65% (active) | 7.13% (active) | -51.4% (active) | 4.43% (active) | 12.5% | 22.1%
3 | CNC(=O)c1cc(N2CCc3cc(NC(=O)Nc4ccc(N5CCN(C)CC5)c(C(F)(F)F)c4)ccc32)ccn1 | 84.6% | 0.938% (active) | 67.8% | 74.3% | -16% (active) | 80.4% | -49.8% (active) | 16.8% | 104% | 61.6% | 29.1% | 21.8% | 75.1% | 81.5% | 52.7% | 59.7% | 85.8% | 104% | -77.5% (active) | 7.33% (active)
4 | CCN(CC)c1ccc(/C=N/NC(=O)c2ccc(S(N)(=O)=O)cc2)cc1 | 34.7% | 14.7% | 8.81% (active) | 38.3% | -6.07% (active) | 29.4% | 16% | 17% | 2.22% (active) | -1.23% (active) | 20.4% | 30.8% | 71.1% | 36.9% | 33.5% | 43.8% | -0.119% (active) | 15.7% | 0.095% (active) | 22.5%
5 | Brc1cc(-c2cc(-c3ccc4c(c3)OCCO4)[nH]n2)cs1 | 54.2% | 15% | 35.5% | 51.6% | 47.5% | 62.6% | 41.7% | 41% | 76.4% | 35% | 24.4% | 22.6% | 19.9% | 56.9% | 40% | 61.8% | 23.5% | 54.7% | 42.3% | 58.6%
6 | CC1CCN(CC(=O)Nn2c(COc3ccccc3)nc3ccccc3c2=O)CC1 | 101% | 32.2% | 79.5% | 78.4% | 94.2% | 99.4% | 96.9% | 88.6% | 95.4% | 78.9% | 56% | 73.1% | 72.6% | 86.4% | 81.4% | 94.3% | 82.9% | 69.3% | 85.3% | 92.8%
7 | CCN1CCN(c2ccc(NC(=O)Nc3ccc4c(ccn4-c4ccnc(C(=O)NC)c4)c3)cc2C(F)(F)F)CC1 | 86% | -9.49% (active) | -65.2% (active) | 58.1% | -30.7% (active) | 83.9% | -47.1% (active) | -55.3% (active) | 96.7% | 17.9% | 9.57% (active) | -44.5% (active) | 43.7% | 81% | 44.7% | 52.6% | 67.4% | 92.8% | -87.7% (active) | -81% (active)
8 | CC1=Cc2ccccc2OC12C=Cc1ccccc1O2 (stereo not given) | 119% | 92.3% | 98.7% | 89.8% | 97.8% | 98.8% | 97.2% | 97.8% | 114% | 107% | 96.8% | 98.2% | 81.4% | 91.1% | 102% | 84.9% | 92.4% | 83% | 90.6% | 114%
9 | COc1ccc(/C(=N\N=C(N)N)c2ccc(Cl)cc2)cc1OC | 90.3% | 49.6% | 90% | 71% | 54.3% | 59.9% | 71.8% | 83% | 90.2% | 65.5% | 77.3% | 54.9% | 46.2% | 72.9% | 72.4% | 44% | 93% | 80.2% | 58.3% | 96.5%
10 | COc1ccc(/C=N/NC(=O)CSc2nc(-c3cnccn3)cc(-c3cccs3)c2C#N)cc1 | 61.7% | 79.5% | 91.9% | 70.5% | 39.7% | 83.5% | 80.3% | 39.1% | 95.9% | 77.4% | 87.3% | 8.86% (active) | 77.3% | 57.8% | 68.1% | 72.9% | 72.5% | 59.4% | 45.7% | 77%
11 | NC1CC2(CCN(c3cnc(C(=O)Nc4cc(F)cc5cccnc45)cn3)CC2)C1 | 81.3% | -13.3% (active) | 96.2% | 80.1% | 73.5% | 83.1% | 58% | 75.7% | 103% | 78.9% | 3.7% (active) | 5.06% (active) | 74.2% | 83.1% | 57.1% | 76.6% | 95.3% | 95.4% | -17% (active) | 93.3%
12 | CCOC(=O)c1c(NC(=O)c2ccc(C(F)(F)F)cc2)sc2c(CN3CCN(C)CC3)c(O)ccc12 | -39.1% (active) | -57.5% (active) | -56.9% (active) | -43.3% (active) | -86% (active) | -49.5% (active) | -58% (active) | -89.7% (active) | -13.5% (active) | -26.1% (active) | -72.9% (active) | -52.1% (active) | 63.8% | -27.3% (active) | -88% (active) | -79% (active) | 64.4% | 28.8% | -93.1% (active) | -82.3% (active)
13 | O=C(CSc1nc2ccccc2c(=O)n1-c1ccccc1)N/N=C/c1ccc(Oc2ccc(Cl)cc2)cc1 | 38.4% | 61.2% | 51.3% | 49.2% | 42% | 87.1% | 83.8% | 68.5% | 96.9% | 48.8% | 60.8% | 59.1% | 60.1% | 33.2% | 15.2% | 58.7% | 71.2% | 66.6% | 14% | 62.4%
14 | O=C1/C(=C/C=C/c2ccco2)SC(=S)N1Cc1ccccc1 | 93.8% | 71.2% | 87.2% | 92.7% | 95.3% | 89.7% | 97% | 101% | 91.6% | 92.1% | 65% | 110% | 84.7% | 89.2% | 92.3% | 101% | 98.8% | 82.1% | 96.4% | 101%
